Results taken from PubChem BioAssay AID488969 (Vanderbilt High Throughput Screening Facility, 2010).
Whole data set: some 110,000 compounds, median “z-score” near -0.1, cut for the highest 2% near 2. The entries come from a sample that favours the highest values as a whole. The source made the active and inactive calls.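 The calls were made as follows: active = z-score in the third read window above 3 or below -3; inactive = the rest.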

What follows are compounds tested against Metabotropic glutamate receptor 8 (Rattus norvegicus) (UniProt P70579) (assay: mGluR8 Gi/Go-coupled signaling modulation – cell-based, rat, thallium flux, HTS, primary screen (AID 488969)). Conditions: HEK293 rat mGluR8, GIRK (G protein-gated inwardly rectifying potassium channel) thallium flux, FluoZin2; at 10 µM; stronger effect = higher value; submaximal glutamate (EC20) added with thallium.
Metabotropic glutamate receptor 8 (Rattus norvegicus), sequence (P70579 whole entry, looked up): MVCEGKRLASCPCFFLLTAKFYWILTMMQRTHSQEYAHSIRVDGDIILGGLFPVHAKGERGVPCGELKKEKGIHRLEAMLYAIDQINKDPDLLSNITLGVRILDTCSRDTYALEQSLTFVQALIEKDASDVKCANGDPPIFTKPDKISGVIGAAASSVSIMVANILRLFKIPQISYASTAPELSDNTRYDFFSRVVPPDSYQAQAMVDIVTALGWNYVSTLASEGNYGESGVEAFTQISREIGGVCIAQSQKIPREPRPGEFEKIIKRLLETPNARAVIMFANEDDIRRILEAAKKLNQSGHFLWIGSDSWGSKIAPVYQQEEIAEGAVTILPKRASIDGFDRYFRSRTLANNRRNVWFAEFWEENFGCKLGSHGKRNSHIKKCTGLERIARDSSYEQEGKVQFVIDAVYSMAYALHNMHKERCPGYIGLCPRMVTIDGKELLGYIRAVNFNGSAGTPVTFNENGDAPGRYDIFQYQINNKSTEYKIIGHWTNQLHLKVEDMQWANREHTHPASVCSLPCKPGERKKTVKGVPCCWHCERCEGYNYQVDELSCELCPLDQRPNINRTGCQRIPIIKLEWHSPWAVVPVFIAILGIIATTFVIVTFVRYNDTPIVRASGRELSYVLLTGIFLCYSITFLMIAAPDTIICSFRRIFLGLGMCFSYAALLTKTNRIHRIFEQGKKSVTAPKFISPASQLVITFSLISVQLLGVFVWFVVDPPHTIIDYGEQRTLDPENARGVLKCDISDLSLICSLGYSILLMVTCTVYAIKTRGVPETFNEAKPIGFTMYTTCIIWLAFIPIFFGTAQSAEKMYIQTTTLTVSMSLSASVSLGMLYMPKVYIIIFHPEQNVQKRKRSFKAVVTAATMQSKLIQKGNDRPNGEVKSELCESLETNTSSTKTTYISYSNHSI

SMILES | z-score
CCOC(=O)c1ccc(NC(=O)CSc2nnc(-c3cccs3)n2C)cc1 | -0.387
O=C(COc1ccc(Br)cc1Cl)NC(=O)NCc1ccccc1 | 0.301
c1nc(NCC2CCCO2)c2[nH]cnc2n1 (stereo not drawn) | 0.26
CC(C)(C)NCCOc1ccc(Br)cc1 | -0.0295
NC(=O)C(c1ncc(C(F)(F)F)cc1Cl)c1c(Cl)cccc1Cl (stereo not drawn) | -0.197
O=C(NCc1cccs1)c1cccnc1C(=O)O | 5.74 (active)
CC(/C=N/NC(=O)c1ccc(CN2c3cccc4cccc(c34)S2(=O)=O)cc1)c1ccccc1 (stereo not drawn) | -0.557
O=C(NC(=S)Nc1nc2c(ccc3ccccc32)s1)c1cccs1 | 2.78
O=C(Nc1ccc2c(c1)OCO2)C1CCN(C(=O)CSc2ncnc3ccccc23)CC1 | -0.185
Cc1ccc(CNC(=O)CCCOc2cc(=O)n(C)c3ccccc23)o1 | -0.129
O=C(C1CC(c2ccc(F)cc2)=NO1)N1CCCCC1 (stereo not drawn) | -0.0299
CC1=C(C(=O)OCc2ccccc2)C(c2cccnc2)n2nnnc2N1 (stereo not drawn) | 0.152
O=C(C1CCN(S(=O)(=O)N2CCOCC2)CC1)N1CCc2ccccc21 | -1.37
O=C(CCC(=O)OCc1ccc(Br)cc1)Nc1ccccc1 | -0.0471
CCCN1CCC(NC(=O)Nc2ccccc2C(=O)OC)CC1 | -0.336
COc1ccc(/C=C2\CCCC(C(=O)C(F)(F)F)=C2O)cc1 | 2.59
CCn1c(-c2cc(-c3ccc(OC(C)C)cc3)nc3ccccc23)n[nH]c1=S | 1.25

SMILES | z-score
Cc1cc(C)n(-c2nc3nonc3nc2-n2nc(C)cc2C)n1 | 0.084
Cc1ccc(C)c(-n2cc(-c3ccc(Cl)cc3)nc2SCC(=O)NC2CCS(=O)(=O)C2)c1 (stereo not drawn) | -0.524
C=CCNC(=S)N/N=C(\C)c1cc(OC)c(OC)c(OC)c1 | -0.183
O=C(CSc1nnc(CN2CCOCC2)n1-c1ccc(Cl)cc1)Nc1cc(Cl)ccc1O | -0.794
CC(C)C(=O)NCCSc1c[nH]c2ccccc12 | -0.143
Cn1ncc(Cl)c1C(=O)Nc1ccncc1 | 0.243
O=c1oc2cc(OCc3ccc(F)cc3F)ccc2cc1-c1ccc2ccccc2n1 | -0.209
CCOC(=O)C1=C(C)NC(=O)CC1c1ccccc1 (stereo not drawn) | 0.409
Cn1ccnc1SCC(=O)Nc1ccccc1 | 0.326
COc1ccc(C(=O)N(Cc2ccccc2)Cc2cc3cc4c(cc3[nH]c2=O)OCCO4)cc1 | 0.201
Cc1ccc(OCC(=O)Nc2oc(-c3ccccc3)c(-c3ccccc3)c2C#N)cc1 | -0.212
CC1CC(=S)Nc2ccccc2S1 (stereo not drawn) | 1.11
CCCSc1nnc(Nc2ccccc2C)s1 | 4.96 (active)
CCN(C(=O)CN1CCN(c2ccccc2OC)CC1)c1c(N)n(Cc2ccccc2)c(=O)[nH]c1=O | 0.391
COn1c(=O)c(=O)n(O)c2ccccc21 | -0.141
CN1CCC(=NNC(=O)C(=O)NC2CCCCC2)CC1 | 2.04
